# Measurements reported in PubChem BioAssay (EPA / NIEHS).
# Calls of active or inactive are those of the source. How the source made its calls: active means hit-call score of the fitted dose curve at least 0.9, where 1 is the maximum; inactive means score below 0.9.
# How the values were obtained:
# Details in all cases: mRNA level, 48 h; actives raise or lower the signal
# [1] = read-out: ABC Transporter (ABCB1), ABCB1 (gene 5243); experiment: LTEA_HepaRG_ABCB1: Life Technologies and Expression Analysis (LTEA) Assay for ABC Transporter (ABCB1) using HepaRG (AID 2283460)
# How it was run: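 HepaRG cells exposed in duplicate for 48 h in serum-free induction medium to eight half-log concentrations up to 100 uM in 0.5% DMSO. ABCB1 mRNA quantified by qRT-PCR, normalised to ACTB, GAPDH and POLR2A; fitted bidirectionally versus DMSO.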
# [2] = read-out: growth arrest and DNA damage 45 (GADD45B), GADD45B (gene 4616); experiment: LTEA_HepaRG_GADD45B: Life Technologies and Expression Analysis (LTEA) Assay for growth arrest and DNA damage 45 (GADD45B) using HepaRG (AID 2283461)
# How it was run: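 Differentiated human HepaRG cells in serum-free induction medium exposed 48 h in duplicate to eight concentrations, top 100 uM, half-log steps, 0.5% DMSO. GADD45B mRNA by TaqMan qRT-PCR, normalized to ACTB, GAPDH, POLR2A; bidirectional fit versus DMSO.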
# [3] = read-out: ABC Transporter (ABCC3), ABCC3 (gene 8714); experiment: LTEA_HepaRG_ABCC3: Life Technologies and Expression Analysis (LTEA) Assay for ABC Transporter (ABCC3) using HepaRG (AID 2283462)
# How it was run: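 Differentiated human HepaRG cells exposed 48 h in serum-free induction medium, 0.5% DMSO vehicle, 8-point half-log series to 100 uM in duplicate. ABCC3 mRNA by qRT-PCR, normalised to ACTB, GAPDH, POLR2A; bidirectional fit vs DMSO.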
# [4] = read-out: ABC Transporter (ABCB11), ABCB11 (gene 8647); experiment: LTEA_HepaRG_ABCB11: Life Technologies and Expression Analysis (LTEA) Assay for ABC Transporter (ABCB11) using HepaRG (AID 2283463)
# How it was run: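 Differentiated human HepaRG cells in serum-free induction medium, dosed in duplicate for 48 h. Eight-point half-log series from 100 uM in 0.5% DMSO; ABCB11 mRNA by qRT-PCR, normalized to ACTB, GAPDH, POLR2A, fitted bidirectionally versus DMSO.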
# [5] = read-out: ABC Transporter (ABCC2), ABCC2 (gene 1244); experiment: LTEA_HepaRG_ABCC2: Life Technologies and Expression Analysis (LTEA) Assay for ABC Transporter (ABCC2) using HepaRG (AID 2283464)
# How it was run: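 Differentiated HepaRG cells in serum-free induction medium exposed 48 h to eight half-log concentrations up to 100 uM, 0.5% DMSO, in duplicate. ABCC2 mRNA measured by qRT-PCR (TaqMan, Fluidigm), normalized to ACTB, GAPDH and POLR2A. Fitted in both directions against DMSO.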
# [6] = read-out: ATP-citrate lyase (ACLY), ACLY (gene 47); experiment: LTEA_HepaRG_ACLY: Life Technologies and Expression Analysis (LTEA) Assay for ATP-citrate lyase (ACLY) using HepaRG (AID 2283466)
# How it was run: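 Differentiated HepaRG cells exposed 48 h in serum-free induction medium to eight half-log concentrations up to 100 uM in 0.5% DMSO, duplicates. Transcript measured by Fluidigm TaqMan qRT-PCR, normalized to ACTB, GAPDH, POLR2A; bidirectional fit versus DMSO.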
# [7] = read-out: Peroxisomal acyl-coenzyme A oxidase 1 (ACOX1) gene, ACOX1 (gene 51); experiment: LTEA_HepaRG_ACOX1: Life Technologies and Expression Analysis (LTEA) Assay for Peroxisomal acyl-coenzyme A oxidase 1 (ACOX1) gene using HepaRG (AID 2283467)
# How it was run: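 HepaRG cells, plated 48 h then switched to serum-free induction medium, were exposed in duplicate for 48 h to 8-point half-log concentrations up to 100 uM in 0.5% DMSO. ACOX1 mRNA was measured by qRT-PCR, normalized to ACTB/GAPDH/POLR2A, and fitted bidirectionally versus DMSO.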
# [8] = read-out: Broad substrate specificity ATP-binding cassette transporter ABCG2 (Homo sapiens) (UniProt Q9UNQ0); experiment: LTEA_HepaRG_ABCG2: Life Technologies and Expression Analysis (LTEA) Assay for ABC Transporter (ABCG2) using HepaRG (AID 2283465)
# How it was run: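 Differentiated HepaRG cells were exposed for 48 h in serum-free induction medium to 8 half-log concentrations, top 100 uM, in 0.5% DMSO. ABCG2 mRNA was measured by qRT-PCR, normalized to ACTB, GAPDH and POLR2A, with bidirectional fitting versus DMSO.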
# [9] = read-out: Forkhead box O3 (FOXO3), FOXO3 (gene 2309); experiment: LTEA_HepaRG_FOXO3: Life Technologies and Expression Analysis (LTEA) Assay for Forkhead box O3 (FOXO3) using HepaRG (AID 2283459)
# How it was run: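 Differentiated human HepaRG cells, 48 h post-plating, exposed in duplicate for 48 h in serum-free induction medium; 8-point half-log series from 100 uM in 0.5% DMSO. FOXO3 mRNA by TaqMan qRT-PCR, normalized to ACTB/GAPDH/POLR2A; bidirectional fit versus DMSO.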
# Broad substrate specificity ATP-binding cassette transporter ABCG2 (Homo sapiens), sequence (Q9UNQ0 whole entry, looked up): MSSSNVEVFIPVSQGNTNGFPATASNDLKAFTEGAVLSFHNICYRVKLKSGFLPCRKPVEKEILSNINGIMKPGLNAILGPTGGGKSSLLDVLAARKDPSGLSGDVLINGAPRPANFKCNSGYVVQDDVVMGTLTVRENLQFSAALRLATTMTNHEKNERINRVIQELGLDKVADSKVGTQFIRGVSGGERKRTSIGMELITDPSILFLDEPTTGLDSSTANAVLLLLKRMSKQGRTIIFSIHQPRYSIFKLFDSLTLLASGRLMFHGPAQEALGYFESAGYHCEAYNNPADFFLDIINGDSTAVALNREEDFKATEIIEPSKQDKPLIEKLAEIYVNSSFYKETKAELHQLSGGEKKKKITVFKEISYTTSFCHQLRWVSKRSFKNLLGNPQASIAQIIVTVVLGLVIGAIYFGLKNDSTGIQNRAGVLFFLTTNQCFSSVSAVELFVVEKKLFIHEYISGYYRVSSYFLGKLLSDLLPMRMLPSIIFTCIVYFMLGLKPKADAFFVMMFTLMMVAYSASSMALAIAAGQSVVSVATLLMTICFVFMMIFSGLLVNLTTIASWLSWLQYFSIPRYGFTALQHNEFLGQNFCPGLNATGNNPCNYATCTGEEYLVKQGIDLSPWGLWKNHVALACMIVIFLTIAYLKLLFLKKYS
smiles,measurement,setting,value
CCCCOC(=O)CCCCCCCCC(=O)OCCCC,outcome,[1],inactive
same,outcome,[2],inactive
same,outcome,[3],inactive
same,outcome,[4],inactive
same,outcome,[5],inactive
same,outcome,[6],inactive
same,outcome,[7],inactive
CCCCCCCCCCCCCCCC,outcome,[1],inactive
same,outcome,[2],inactive
same,outcome,[4],inactive
same,outcome,[5],inactive
same,outcome,[8],inactive
same,outcome,[6],inactive
same,outcome,[7],inactive
CC=Cc1ccc(O)c(OC)c1,outcome,[1],inactive
same,outcome,[2],inactive
same,outcome,[4],inactive
same,outcome,[5],inactive
same,outcome,[8],inactive
same,outcome,[6],inactive
same,outcome,[7],inactive
OC[C@@H](O)[C@@H](O)[C@H](O)[C@H](O)CO,outcome,[9],inactive
same,outcome,[1],inactive
same,outcome,[2],inactive
same,outcome,[4],inactive
same,outcome,[5],inactive
same,outcome,[6],inactive
same,outcome,[7],inactive
COc1ccc2c(c1)c(CC(=O)O)c(C)n2C(=O)c1ccc(Cl)cc1,outcome,[1],inactive
same,outcome,[2],inactive
same,outcome,[3],inactive
same,outcome,[5],inactive
same,outcome,[6],inactive
same,outcome,[7],inactive
CCCCCC(=O)O,outcome,[9],inactive
same,outcome,[1],inactive
same,outcome,[2],inactive
same,outcome,[4],inactive
same,outcome,[5],inactive
same,outcome,[6],inactive
same,outcome,[7],inactive
COc1cc(-c2nc(NC(=O)c3cc4cc(C)cc(C)c4n3CC(=O)O)sc2CCC2CCCCC2)c(OC)cc1Cl,AC50,[1],11.4 µM (active)
same,AC50,[2],2.18 µM (active)
same,outcome,[3],inactive
same,AC50,[4],7.37 µM (active)
same,AC50,[5],7.35 µM (active)
same,AC50,[6],12 µM (active)
same,AC50,[7],8.11 µM (active)
c1cc(-c2ccncc2)ccn1,outcome,[1],inactive
same,outcome,[2],inactive
same,outcome,[3],inactive
same,outcome,[5],inactive
same,outcome,[8],inactive
same,outcome,[6],inactive
same,outcome,[7],inactive
